Activity calls are given as the source filed them. The calls were made as follows: active = hit-call score of the fitted dose curve at least 0.9, where 1 is the maximum; inactive = score below 0.9.
Experiment: ATG_GLI_CIS: Attagene CIS-FACTORIAL HepG2 Assay for human Zinc Finger Protein GLI1 (AID 2282945)
Conditions: HepG2, Attagene cis-factorial reporter mRNA, GLI element; actives raise or lower the signal
Outline: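 HepG2 cells transiently transfected with cis-promoter multiplexed reporter units report endogenous transcription factor activity. After 24 h chemical exposure, reporter mRNA was quantified by RT-PCR, 6-FAM labelling, HpaI digestion and capillary electrophoresis, with bidirectional fitting against DMSO.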
For Nc1ccc(S(=O)(=O)Nc2nccs2)cc1, the outcome was “inactive”.
In the case of C=C(C)C(=O)OCC(F)(F)C(F)(F)C(F)(F)F, the outcome is reported as “inactive”.
In the case of O=P(O)(O)OCCC(F)(F)C(F)(F)C(F)(F)C(F)(F)C(F)(F)C(F)(F)F, the outcome is reported as “inactive”.
With CC(=O)Nc1ccc(N=Nc2cc(C)ccc2O)cc1 the outcome was “inactive”.
For FC(F)(F)C(F)(F)C(F)(F)C(F)(F)CCI, the outcome was “inactive”.
With CCc1c(Br)c(Br)c(Br)c(Br)c1Br the outcome was “inactive”.
For CC(C)(C)c1ccc(OC2CCCCC2O)cc1 (stereo not given), the outcome was “inactive”.
With CC(C)OC(=O)c1ccccc1C(=O)OC(C)C the outcome was “inactive”.
In the case of OC[C@@H](O)[C@@H](O)[C@H](O)[C@@H](O)CO, the outcome is reported as “inactive”.
With CN(C)Cc1ccccc1O the outcome was “inactive”.
For CCc1ccc(C(c2ccc(CC)cc2)C(Cl)Cl)cc1, the outcome was “inactive”.
In the case of CC(C)c1ccccc1N, the outcome is reported as “inactive”.
In the case of C1COCCN1, the outcome is reported as “inactive”.
With COC(=O)CCC(F)(F)C(F)(F)C(F)(F)C(F)(F)F the outcome was “inactive”.
For C=CC(=O)OCC(F)(F)C(F)(F)C(F)(F)C(F)(F)C(F)(F)C(F)(F)C(F)(F)F, the outcome was “inactive”.
For O=S(=O)(O)c1ccc2ccccc2c1, the outcome was “inactive”.
In the case of CCCCC(CC)COP(=O)(O)OCC(CC)CCCC (stereo not given), the outcome is reported as “inactive”.
With COC(=O)C1CCC(C(=O)OC)CC1 (stereo not given) the outcome was “inactive”.
With Nc1cc(Cl)c(N)c(Cl)c1 the outcome was “inactive”.
In the case of O=C(O)C(F)(F)C(F)(F)OC(F)(F)F, the outcome is reported as “inactive”.
With CC(C)=CCCC(C)CCOC(=O)C(C)C (stereo not given) the outcome was “inactive”.
With N=C(N)C(F)(F)C(F)(F)C(F)(F)C(F)(F)C(F)(F)C(F)(F)C(F)(F)F the outcome was “inactive”.
For O=C(Cl)C(F)(F)C(F)(F)C(F)(F)C(F)(F)C(F)(F)C(F)(F)C(F)(F)C(F)(F)F, the outcome was “inactive”.
With C=CC(F)(F)C(F)(F)C(F)(F)C(F)(F)C(F)(F)C(F)(F)C(F)(F)C(F)(F)F the outcome was “inactive”.
For CS(C)(=O)=O, the outcome was “inactive”.
With O=C(O)C(F)(F)C(F)(F)C(F)(F)C(F)(F)C(F)(F)C(F)(F)C(F)(F)C(F)(F)C(F)(F)C(F)(F)C(F)(F)C(F)(F)F the outcome was “inactive”.
For O=C(O)C(F)(F)C(F)(F)C(F)(F)C(F)(F)F, the outcome was “inactive”.
With Cc1ccc(S(=O)(=O)OCC(F)(F)C(F)(F)C(F)(F)C(F)(F)C(F)(F)C(F)F)cc1 the outcome was “inactive”.
In the case of Cc1ccc(S(=O)(=O)NCl)cc1, the outcome is reported as “inactive”.
For C=C(C)C(=O)OCC(F)(F)C(F)(F)C(F)(F)C(F)(F)C(F)(F)C(F)(F)C(F)(F)F, the outcome was “inactive”.
In the case of FC(F)(F)C(F)(F)C(F)(F)C(F)(F)C(F)(F)C(F)(F)CCS, the outcome is reported as “inactive”.
For CCCCCC=O, the outcome was “inactive”.
For CCCCCCCCC(F)(F)C(F)(F)C(F)(F)C(F)(F)C(F)(F)C(F)(F)F, the outcome was “inactive”.
In the case of Cc1cc(C)cc(O)c1, the outcome is reported as “inactive”.
In the case of O=S(=O)(OCCOC(F)(F)F)C(F)(F)F, the outcome is reported as “inactive”.

— PubChem BioAssay (EPA / NIEHS)
